The text below walks through data of ChEMBL document CHEMBL1157539, “Thousands of chemical starting points for antimalarial lead identification” (Nature, 2010).

Holding throughout (type): functional
The subject of test [1] is Plasmodium falciparum. Description: GSK_TCMDC: Inhibition of Plasmodium falciparum 3D7 in whole red blood cells, using parasite LDH activity as an index of growth. Test compounds present at 2uM.
Test [2] has as its system Plasmodium falciparum. Description: GSK_TCMDC: Inhibition of Plasmodium falciparum Dd2 in whole red blood cells, using parasite LDH activity as an index of growth. Test compounds present at 2uM.
For another test, the system named is HepG2. The experiment in a line: GSK_TCMDC: Percent inhibition of human HepG2 cell line. Test compounds present at 10uM.

The structures appear in SMILES notation.

What is called Inhibition is the percentage by which the read-out fell short of the control. High values mean a strong effect, low ones a weak effect. For `CCC(C)CN1C(=O)C(c2ccccc2)(c2ccccc2)N=C1N.O=CO` (stereo not drawn), the Inhibition in the test on Plasmodium falciparum [1] is 98%; in the test on Plasmodium falciparum [2], 79%; in the test with HepG2 it was 11%.
For `COc1ccc(C(C(=O)NC2CCN(C[C@H](O)c3ccnc4ccc(OC)cc34)CC2)N2CCN(c3ccc(Cl)c(Cl)c3)CC2)cc1` (stereo partly drawn), in that order: 100%, 79% and 12%.
For `O=C(Nc1ccc(Br)cc1)c1cc(Br)ccc1NS(=O)(=O)c1cc(C(F)(F)F)cc(C(F)(F)F)c1` the same measures were 85%, 67% and 68%.
For `CCN(CCCN1CCCCC1)c1cc(C)nc(Nc2cc(Cl)ccc2C)n1.O=C(O)C(F)(F)F`, in that order: 99%, 37% and 36%.
`Cc1cc(-c2ccnc(Nc3cccc(C#N)c3)n2)cc(C)c1O`: the Inhibition with Plasmodium falciparum [1] was 88%; in the test on Plasmodium falciparum [2], 54%; in the test with HepG2 it was 50%.
For the compound `COc1cccc(C(=O)N2CCN(Cc3cccc(NC(=O)c4cccs4)c3)CC2)c1.O=C(O)C(F)(F)F`, the Inhibition is reported as 95% in the test on Plasmodium falciparum [1], 95% with Plasmodium falciparum [2] and 6% in the test on HepG2.
With `COc1ccc(C(=O)Nc2ccc(-c3ccc([N+](=O)[O-])cc3)cc2)cc1CCCN(C)C.Cl`, the Inhibition is recorded as 98% with Plasmodium falciparum [1], 9% in the test with Plasmodium falciparum [2] and 20% in the test on HepG2.
For `CC(=O)Nc1cccc(C(=O)Nc2cccc(-c3ccc(-c4nc5cc(C(F)(F)F)ccc5[nH]4)s3)c2)c1` the same measures were 98%, 46% and 80%.
For `O=C(NC1CCN(Cc2ccccc2)CC1)c1ccc(-c2nc3cc(Cl)c(Cl)cc3[nH]2)s1`, in that order: 100%, 99% and 17%.
For `O=C(/C=C/c1ccc(Cl)c(Cl)c1)NCCCCCN1CCCN(C(=O)Nc2ccc(OC(F)F)cc2)CC1`, the Inhibition is listed as 99% with Plasmodium falciparum [1], 0% in the test on Plasmodium falciparum [2] and 39% in the test with HepG2.
In the case of `CC(C)Cc1cn(-c2nc(-c3nc4ccccc4[nH]3)cs2)c2ccncc12.Cl`, the Inhibition with Plasmodium falciparum [1] was 100%; with Plasmodium falciparum [2] it was 99%; in the test with HepG2, 34%.
For `CC(C(=O)N1CCCC1)N1CCN(S(=O)(=O)c2ccc(C(C)(C)C)cc2)CC1` (stereo not drawn), in that order: 98%, 86% and 4%.
Take `CC(=O)c1sc2ccccc2c1O`: the Inhibition in the test with Plasmodium falciparum [1] is 91%; in the test on Plasmodium falciparum [2], 0%; in the test on HepG2, 14%.
For `CCCCCCNC(=O)c1nn(CCN2CCC(N3CCCC3)CC2)cc1-c1ccc(Cl)c(Cl)c1`, in that order: 100%, 33% and 31%.
For `Cc1cc(NC(=O)Nc2ccc(Cl)cc2F)c2ccccc2n1` the same measures were 100%, 71% and 10%.
For `COC1CCC(C(=O)Nc2ccc(-c3cccc(-c4nc5cc(C(F)(F)F)ccc5[nH]4)c3)cc2)CC1` (stereo not drawn) the same measures were 85%, 48% and 69%.
Turning to `CCC(C)NCC(O)(c1ccc(Cl)cc1)c1ccc(Cl)cc1` (stereo not drawn), the Inhibition in the test with Plasmodium falciparum [1] is listed as 95%; in the test on Plasmodium falciparum [2], 76%; with HepG2, 5%.
For `CCOc1ccc2c(=NN=Cc3ccccc3OC)cc(C)[nH]c2c1` the same measures were 99%, 93% and 11%.
For `Cc1nc(NCCc2c[nH]cn2)cc(NCc2ccccc2)n1` the same measures were 100%, 5% and 5%.
`Cc1ccc(NC(=O)c2ccc(CN3CCCN(Cc4cccc(O)c4)CC3)cc2)cc1C.O=C(O)C(F)(F)F`: the Inhibition is on record as 98% with Plasmodium falciparum [1], 25% in the test with Plasmodium falciparum [2] and 33% in the test on HepG2.
For `COc1ccc2cc(C(C)NC3CCN(c4cccc(NC(=O)c5ccncc5)c4)CC3)ccc2c1` (stereo not drawn) the same measures were 91%, 6% and 13%.
For `N#Cc1ccc(N(CCOc2ccc3c(c2)CCC(=O)N3)Cc2ccccc2C(F)(F)F)cc1C(F)(F)F`, in that order: 98%, 64% and 19%.
For `Oc1ccc2[nH]cc(C3CCN(CCCCCCCCCN4CCC(c5c[nH]c6ccc(O)cc56)CC4)CC3)c2c1`, in that order: 100%, 2% and 22%.
On to `CCC(C)(C)c1ccc(S(=O)(=O)Nc2ccc(Cl)c(OCCN3CCCCC3)c2)cc1`, for which the Inhibition in the test on Plasmodium falciparum [1] came to 88%; in the test with Plasmodium falciparum [2], 93%; with HepG2, 100%.
For `COc1cccc(CNC(=O)[C@@H]2CN(C(=O)c3ccccc3)CCN2)c1.O=C(O)C(F)(F)F` the same measures were 92%, 0% and 4%.
For `Cc1noc(C)c1-c1cccc(CNCc2cccc(-c3csc(-c4nc5ccccc5[nH]4)c3)c2)c1.O=C(O)C(F)(F)F` the same measures were 100%, 74% and 32%.
For `O=C(Nc1ccc(Cl)cc1)c1ccc(CN2CCCN(Cc3cccc(Cl)c3)CC2)cc1.O=C(O)C(F)(F)F`, in that order: 96%, 15% and 53%.
As for `COC(=O)c1ccc(-c2ccc(C(=O)NCC3CCN(c4nc(N)c5cc(OC)c(OC)cc5n4)CC3)cc2)cc1`, the figures for the Inhibition in the test with Plasmodium falciparum [1], with Plasmodium falciparum [2] and in the test on HepG2 were 98%, 100% and 53%, respectively.
For `N#Cc1ccc(-c2ccc(C(=O)NC3CCN(CCN4CCc5c(cccc5C(F)(F)F)C4)CC3)cc2)cc1`, in that order: 98%, 51% and 40%.
For `CC(=O)COc1c(C2CCN(CCCCNC(=O)c3ccc(-c4ccc(C(F)(F)F)cc4)cc3)CC2)ccc2c1CCCC2` the same measures were 99%, 53% and 100%.
On to `Cc1cccc(Cl)c1Nc1nnc(-c2cccc(C(=O)NC[C@@H]3CC[C@H]4C[C@@H]3C4(C)C)c2)o1`, for which the Inhibition turned out to be 85% in the test on Plasmodium falciparum [1], 69% with Plasmodium falciparum [2] and 2% with HepG2.
